A selection: hits, their analogues and other compounds. The true share with any hit is near 3.4%.
Tau fibril ThT: tau fibrillization inhibition (ThT binding). 270,000 tested, 2.1% active. Potency, µM (titrated, usually from 57.4 µM), without a hit: at the highest dose activity, negative = inhibition, actives largely listed as inhibitors. P10636. recombinant tau K18 P301L, heparin-induced fibrillization, ThT fluorescence; note: nearly all actives have a fitted effect of over 55% in size
Target sequence (P10636 561-689 P618L limits assumed): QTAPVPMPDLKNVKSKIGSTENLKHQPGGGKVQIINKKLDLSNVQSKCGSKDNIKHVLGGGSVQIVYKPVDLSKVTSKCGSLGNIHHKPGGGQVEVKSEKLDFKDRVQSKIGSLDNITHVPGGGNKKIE
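Recombinant human tau K18 fragment […] carrying P301L, 15 uM unlabeled plus 0.24 uM Alexa 594-labeled, was fibrillized with 20 uM heparin in 100 mM sodium acetate pH 7 for 6 hr at 37 C; 30 uM ThT fluorescence read after 1 hr.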
Tau fluor counter: counter-screen for tau fibril formation inhibitors | tau K18 P301L Alexa594 fluorescence, heparin fibrillization | Potency, µM (highest dose often 57.7 µM), inactives show at the highest dose activity change, negative = decrease | 280,000 tested, 0.93% active | AID 1463; note: nearly all actives have a fitted effect of over 55% in size
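Human tau K18 P301L (15 uM unlabeled, 0.24 uM Alexa 594-labeled) in 100 mM sodium acetate pH 7 with 20 uM heparin, 6 hr at 37 C. ThT 30 uM added, 1 hr ambient; Alexa 594 FP and total fluorescence read at 555/632 nm.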
Tau fibril FP: inhibitors of human tau fibril formation; P10636; K18 P301L tau heparin fibrillization, Alexa594 FP, 6 h; Potency, µM (titrated, usually from 57.7 µM), inactives show top-dose activity, negative = inhibition, hits mostly inhibitors; 280,000 tested, 0.39% active; AID 1468; note: nearly all actives have a fitted effect of over 55% in size
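Human K18 P301L fragment (15 uM unlabeled plus 0.24 uM Alexa 594-labeled) in 100 mM sodium acetate pH 7 with compound, aggregation induced by 20 uM heparin for 6 hr at 37 C. ThT (30 uM) added for 1 hr, then Alexa 594 FP read.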
JMJD2E inh: JMJD2E (human) inhibition. Potency, µM (highest dose often 57.1 µM), inactives show at the top dose activity change, negative = inhibition, usual class: inhibitors. JMJD2E catalytic domain, FDH-coupled NADH fluorescence (FDH is formaldehyde dehydrogenase). AID 2147. B2RXH2. 230,000 tested, 1.6% active; active = well fitted inhibition curve with a large enough effect, not every such curve was filed as active; inconclusive = small, poorly fitted or top-dose-only effect, or another doubt; inactive = no such curve, though single readings can be large or run the other way;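 note: 0% = wells with enzyme and -100% = buffer wells without enzyme; nearly all actives have a fitted effect of over 50% in size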
Target sequence (B2RXH2 1-337 limits assumed): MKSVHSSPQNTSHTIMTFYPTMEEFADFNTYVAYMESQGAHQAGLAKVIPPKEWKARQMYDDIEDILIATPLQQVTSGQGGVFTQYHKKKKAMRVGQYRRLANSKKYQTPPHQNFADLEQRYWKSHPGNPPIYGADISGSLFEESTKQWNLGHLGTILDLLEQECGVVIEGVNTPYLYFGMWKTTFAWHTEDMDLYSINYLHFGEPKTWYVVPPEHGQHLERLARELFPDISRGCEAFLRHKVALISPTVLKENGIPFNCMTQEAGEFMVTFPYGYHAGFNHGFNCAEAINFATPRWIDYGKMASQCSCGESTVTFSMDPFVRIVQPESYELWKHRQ
RGS12 GoLoco inh: blocks human Gai1 binding to RGS12 GoLoco peptide, red readout; 230,000 tested, 0.44% active; Gai1:RGS12 GoLoco peptide FP, rhodamine, 10 min; P63096; Potency, µM (doses to about 61.6 µM), inactives show top-dose activity, negative = inhibition, actives largely listed as inhibitors; active = well fitted inhibition curve with a large enough effect, not every such curve was filed as active; inactive = no such curve, though single readings can be large or run the other way; note: nearly all actives have a fitted effect of over 30% in size
The depositor's hits bear a star; u = inconclusive; x = not tested or not shown; [ ] = remark or other dose. Unless noted, calls come from the whole dose curve; as a rule, active = well fitted curve in the direction sought with a large enough effect; inconclusive = small, poorly fitted or top-dose-only effect, or another doubt; inactive = no such curve, though single readings can be large; an effect the other way counts as inactive or inconclusive. Unless noted, % is set by controls: 0 for no effect and ±100 for the full control effect; potency is the fitted concentration of half-maximal effect.

SMILES	Tau fibril ThT	Tau fluor counter	Tau fibril FP	JMJD2E inh	RGS12 GoLoco inh
COc1cc(C2N(c3ccccc3)CCN2c2ccccc2)ccc1OC(C)=O	-6%	-2%	2%	-4%	12%
CCN(CC)S(=O)(=O)c1ccc(N2CCOCC2)c(NC(=O)c2cc(-c3ccccn3)nc3ccccc23)c1	4%	-29%	1%	13µM*	117%
CC(=O)C1=C(O)C(=O)N(CCC(=O)O)C1c1ccccc1[N+](=O)[O-] (centres undefined)	-1%	-2%	4%	-12%	17%
CCc1ccc(S(=O)(=O)ON2C(=O)c3ccccc3C2=O)cc1	16µM*	-13%	u	u	-14%
Cc1cc([N+](=O)[O-])c(C)cc1-c1ccc(/C=N/NC(=O)c2cccnc2)o1	7.1µM*	u	u	-17%	-2%
O=[N+]([O-])c1ccc(O)c(/C=N/n2cnc3ccccc32)c1	u	-19%	5%	9%	-4%
CC(=O)c1ccc2c(c1)N(C)c1ccccc1S2	10µM*	u	13%	6%	5%
Cc1ccc(O)c(-c2cc3ccccc3[nH]2)c1	13µM*	16µM*[quencher]	11%	u	2%
COc1ccc(C)cc1Nc1ncnc2c1c(-c1ccccc1)cn2-c1ccc(C)cc1	-9%	-10%	0%	x	x
COC(CNC(=O)c1cccnc1)OC	-9%	-7%	-1%	22%	3%
O=C(O)[C@@H]1[C@@H](C(=O)O)[C@@]23CCCC2=C2CC[C@@]3(C(=O)O)[C@@]3(C(=O)O)C[C@@]213	x	x	x	x	5%[14.2 µM]
Oc1cccc(Nc2nc(-c3ccccc3)nc3ccccc23)c1	-10%	7.1µM*[quencher]	14µM*	x	x
Cc1cc(C)c(NC(=O)c2nc3ccccc3nc2N2CCCCC2)c(C)c1	-8%	-1%	-5%	x	x
CC(/C=C1\SC(=S)N(CC(=O)N2CCN(c3ccccc3)CC2)C1=O)=C\c1ccccc1	u	-22%	2%	5%	2%
CC1(C)CC(=O)C(C=Nc2ccc(O)c(N=CC3=C(O)CC(C)(C)CC3=O)c2)=C(O)C1	4µM*	u	u	3.2µM*	15%
CCCS(=O)(=O)c1c(S(=O)(=O)CCC)c2cc(C(C)(C)C)ccn2c1C(=O)c1ccccc1	u	-8%	2%	x	x
Fc1ccc2[nH]c3c(N4CCN(c5ccccc5)CC4)ncnc3c2c1	u	25µM*[quencher]	11%	u	6%
CCCn1c(CCC(=O)Nc2cc(Cl)c(OC)cc2OC)nc2cccnc21	-1%	-5%	6%	x	x
COc1ccc(Cl)cc1C(=O)Nc1ccc(CN2CCCCC2)cc1	-12%	-13%	-9%	8%	12%
O=S(=O)(NCC(c1ccco1)S(=O)(=O)c1ccccc1)c1cc(F)ccc1F (centres undefined)	1%	-12%	-9%	x	x
O=C(Nc1ccc2nn(-c3ccc(F)cc3)nc2c1)c1cccc2c(Cl)cccc12	-17%	u	u	x	x
Cc1cc(/C=N/n2cnnc2)c(O)c([N+](=O)[O-])c1	4µM*	-6%	11%	-1%	10%
Cc1ccc(-c2nc(SCC(=O)Nc3cc(S(=O)(=O)N4CCCCC4)ccc3Cl)n[nH]2)cc1	1%	u	22µM*	3%	13%
CC(=O)Nc1ccc(N2CCCC2)cc1	28µM*	u	u	u	-16%
O=C(N/N=C/c1c[nH]c2ccccc12)C1CC1(c1ccccc1)c1ccccc1 (centres undefined)	-11%	7.1µM*[quencher]	-3%	-12%	x
SMILES	Tau fibril ThT	Tau fluor counter	Tau fibril FP	JMJD2E inh	RGS12 GoLoco inh
CCOc1cc2sc(N3CCC(C(=O)Nc4ccc(C)cc4C)CC3)nc2cc1Br	u	-29%	8%	x	x
Cc1ccc(S(=O)(=O)Nn2c(O)c(C=C3N=c4ccccc4=N3)sc2=S)cc1	11µM*	u	-3%	10%	7%
Cc1ccc(NC(=O)CN2C(=O)CCc3ccccc32)cc1C	u	-19%	-6%	x	x
Cc1ccc(-n2nc3ccc(NC(=O)/C=C/c4ccco4)cc3n2)cc1	-17%	-26%	-6%	-30%	8%
O=C(NN1C(=O)/C(=C/c2ccc(O)c([N+](=O)[O-])c2)SC1=S)c1ccccc1Cl	4µM*	u	3%	-4%	164%
CCOC(=O)c1sc2nc3c(SCC(=O)O)cc(C(=O)c4cc(F)ccc4O)cn3c(=O)c2c1C	13µM*	-10%	-9%	u	16%
COc1cccc(Nc2nc(-c3ccc(O)cc3)cs2)c1	11µM*	14µM*[quencher]	8%	-5%	-3%
OCCN(CCO)c1ccc2ccccc2c1	-16%	-17%	-5%	u	-11%
C=CCNc1nc(-c2sc(NC(C)=O)nc2C)cs1	u	-27%	-8%	u	21%
CC1=NN(C(=O)c2ccncc2)C(=O)[C@@H]1N=Nc1ccc2ccccc2c1	x	x	x	x	8%[14.2 µM]
CC(=O)c1ccc(NC(=O)CSC2=Nc3ccccc3N=C(c3ccc(F)cc3)C2)cc1	6%	-29%	u	x	x
CCCOc1ccc(CN2C(=O)C(=O)c3cccc(C)c32)cc1	18µM*	-26%	-3%	x	x
CCN(C(=O)c1cn(CC)c(=O)c2cc(OC)c(OC)cc12)c1ccc(C)c(C)c1	1%	-1%	-2%	x	x
O=C1C=C(O)c2ccccc2C1=O	u	-14%	u	u	0%
Cc1cc(C)c2oc(-c3ccc(C)c(NC(=O)/C=C/c4ccco4)c3)nc2c1	-20%	-14%	-14%	x	x
CS(=O)(=O)Nc1ccc(Br)cc1C(=O)c1ccccc1	5%	-3%	3%	-5%	9%
Nc1nonc1C(=O)NCCN=Cc1ccccc1O	2%	0%	-5%	5%	12%
FC(F)(F)c1cccc(N2Cc3ccccc3C2)c1	-16%	-13%	-8%	-4%	2%
CCN(CC)S(=O)(=O)c1ccc(N/N=C(\C)c2ccc(OC)cc2O)nc1	u	u	u	32µM*	-1%
CC(=O)Nc1ccc(S(=O)(=O)Oc2ccc(/C=C3\SC(N)=NC3=O)cc2)cc1	-17%	-13%	25µM*	-12%	-8%
CSc1nnc(-c2ccccc2N=Cc2c(C)[nH]n(-c3ccc4ccccc4c3)c2=O)c(=O)[nH]1	22µM*	-14%	-3%	8%	9%
Oc1ccc(/C=N/n2c(-c3ccco3)csc2=Nc2cccnc2)c(O)c1	u	u	-2%	-14%	11%
COc1ccc(Nc2cc(C)c3cc(NC(=O)Cc4ccc(Cl)cc4)ccc3n2)cc1	11µM*	5µM*[quencher]	-13%	x	x
CCN(CC)S(=O)(=O)c1ccc(C(=O)/C=C/c2ccc(-c3ccc([N+](=O)[O-])cc3)o2)cc1	u	u	9%	11%	42%

From PubChem
